Data taken from ChEMBL document CHEMBL3988442, “University of Dundee, Small-Polar-MMV Screening Library” (2021).
Among all 48,000 compounds or so, about 13,000 (27%) showed an effect of 50% or more. The list shows a part of the results.

Test system: Wolbachia pipientis
Test: Anti-Wolbachia Cell-Based Screen
Format: functional
Set-up: scale not given: in the data most compounds retested in dose-response had high values
Conditions: 5 µM

Compound	Percent Effect [%]
Cc1nn(-c2ccccc2)nc1C(=O)N1CCCC1c1cnn(C)c1 (configuration not stated)	5.794
CS(=O)(=O)NCCC(=O)N1Cc2cnc(-c3ccccc3)nc2C1	16.59
Cc1ccc(C(C(=O)NCCc2nc(C)cc(C)n2)N(C)C)cc1 (configuration not stated)	11.55
CN1C[C@@H](C(=O)NCC(F)(F)F)[C@@]2(CCc3ccccc3C(=O)N2)C1	103.7
CCS(=O)(=O)NCCCNc1ncnc2cc(F)c(F)cc12	-7.857
Cc1ncsc1CCC(=O)NCc1csc(N(C)C)n1	8.732
Cc1ccc(N2N=C(C(=O)O)S(=O)(=O)c3cccnc32)cc1	88.09
COCCC1COC2(CCN(C(=O)CC3CCCC3)CC2)C1 (configuration not stated)	-6.475
CC(O)CN(c1ccccc1)S(=O)(=O)c1cc(C(=O)O)cc2c1CCC2 (configuration not stated)	5.053
CC(C)N(C)C(=O)c1ccc(CNc2ncc(C#N)cc2Cl)cc1	-8.928
C[C@@H](N)C(=O)N1CCC(c2[nH]ncc2-c2ccccc2)CC1	132.4
CC(=O)N1CCC(c2nccnc2Nc2ncc(C)s2)CC1	69.11
Cc1nc(CN2CCN(C)C(=O)C23CCN(C(C)C)CC3)cs1.O=C(O)C(F)(F)F	114.4
CN(CC(=O)Nc1ccncc1)C1CCCN(c2cccnn2)C1 (configuration not stated)	95.39
Cc1ccc(CN2CCOC3(CCCN(c4cccc(F)c4)C3)C2)o1.O=C(O)C(F)(F)F.O=C(O)C(F)(F)F (configuration not stated)	-11.31
CCc1ncc(C(=O)N2CCCCC2Cn2cccn2)s1 (configuration not stated)	-1.613
C[C@H]1CN(c2ccccn2)C[C@@]12CCN(Cc1cccnc1)C2=O.O=C(O)C(F)(F)F.O=C(O)C(F)(F)F	111.4
CC(=O)N(C)CC(=O)Nc1cnc(-n2ccnc2)nc1	3.406
CCNC(=O)CN(CC)C(=O)c1cc(-c2cccc(Cl)c2)no1	-7.468
CCOCCCC(=O)Nc1[nH]nc(-c2ccncc2)c1C	17.32
Cc1cc(C(F)(F)F)nc(N(C)Cc2c(C)noc2C)n1	12
CN(C)c1cccc(C(=O)NCC2(O)CCOCC2)c1	-18.41
CCn1nc2c(cc1=O)CN(CCOc1cccc(C#N)c1)CC2	-9.961
CN(Cc1ccccc1)C1COC2(CCN(Cc3nccs3)CC2)C1.O=C(O)C(F)(F)F (configuration not stated)	20.92
CSCC(CCO)NC(=O)Nc1cc(C)ccc1C (configuration not stated)	-5.082
c1cnnc(N2CCCC2CNc2ncnc3ccccc23)c1 (configuration not stated)	0.08494

Compound	Percent Effect [%]
O=C(c1ccccc1)N1CC[C@H]2C[C@@H](c3nnc(C4CC4)o3)O[C@@H]2C1	70.82
COCC1CN(S(=O)(=O)Cc2ccccc2)Cc2c1cnn2C.O=C(O)C(F)(F)F (configuration not stated)	-18.15
O=C(O)C(F)(F)F.O=C(c1cscn1)N1CCO[C@H]2[C@@H](Oc3ccccn3)CC[C@@H]21	-13.1
CC(C)(O)CN1CCN(C(=O)COCC(F)(F)F)CC1	2.26
CCSCCC(=O)NC1CCN(C(C)c2ccccc2)CC1 (configuration not stated)	-12.67
NC(=O)[C@@H]1Cc2ccccc2CN1S(=O)(=O)N1CCCCC1	78.36
O=C(c1cnc(-c2ccco2)s1)N1CCCC1Cn1cccn1 (configuration not stated)	-5.367
Cc1cc(C(=O)N2CCCC2)ccc1NCc1nc(CC(C)C)no1	81.12
CNC(=O)COC(=O)c1ccoc1CN1c2ccccc2CC1C (configuration not stated)	-15.23
CN1C(=O)CCCC12CCCN(C(=O)c1ccc3c(c1)OCO3)C2 (configuration not stated)	103.5
O=c1oc(-c2ccc(F)cc2)nn1CC1CCOC1 (configuration not stated)	-10.24
COCCN1CCO[C@@H]2CN(Cc3cc(OC)cc(OC)c3)C[C@@H]2C1.O=C(O)C(F)(F)F.O=C(O)C(F)(F)F	4.168
COCC(=O)N1CCC2(CC1)CN(CC1CC1)c1ccc(F)cc12	102.5
CCOc1ccc(N(CCC#N)C(=O)c2ccc(OC)nc2)cc1	22.48
CC(=O)N1CCC(c2nccnc2-c2ccc(C(=O)O)cc2)CC1	96
Cc1cc(C)n(C2CCN(Cc3c(-c4cc(C)on4)nn(C)c3Cl)C2)n1 (configuration not stated)	0.03188
CCc1nc(C)c(C(C)N(C)CCc2ccccn2)s1 (configuration not stated)	10.86
Nc1cc(C(=O)N2CCOC(Cc3cccc(C(F)(F)F)c3)C2)ccn1 (configuration not stated)	-0.1683
CN(C)C(=O)[C@H]1C[C@@H]2CN(c3ncccn3)C[C@H]1O2	10.85
CC(C)c1noc(C(C)N2CCN(Cc3ccsc3)CC2)n1 (configuration not stated)	12.33
CC(C#N)CSc1ccccc1NCC(=O)NCc1cccs1 (configuration not stated)	-12.24
CC(C)CCN1C2(CCN(c3ncccn3)C2)c2ccccc2S1(=O)=O (configuration not stated)	105.2
Cc1cc(NC(=O)CN2CCn3c(nnc3C(C)C)C2)no1	1.243
COCCN1CCC(NC(=O)C/C=C/c2ccc(C(C)C)cc2)CC1	-16.81
CCN1CCCC1CNCc1cc2cc(OC)ccc2[nH]c1=O (configuration not stated)	59.94
CC(C)C(=O)NC1CCCN(C(=O)c2ccc(O)c(Cl)c2)C1 (configuration not stated)	88.73

Compound	Percent Effect [%]
CCCn1cc(C(=O)NCCc2ccc3c(c2)OCO3)c(C)n1	-4.07
CC(C)[C@@H]1CN(C(=O)C2(c3ccccc3)CC2)C[C@H]1C(=O)O	6.034
CCN1CCOC(CNCc2ccccc2OCC(=O)N(C)C)C1 (configuration not stated)	-2.531
COc1cccc(COCC(=O)NC(C(N)=O)c2ccccc2)c1 (configuration not stated)	-6.273
Oc1cccc(CNCCC2CCCO2)c1 (configuration not stated)	17.11
CSCCN1CCC(NC(=O)c2cccc(C3CCCNC3)c2)CC1 (configuration not stated)	92.44
COCc1nc2ncc3c(=O)n(-c4ccc(OC)cc4)ccc3n2n1	103.2
O=C(Nc1cccnc1-n1cncn1)C1CCC1	-13.11
CS(=O)(=O)NC[C@]12COC[C@H]1CN(C(=O)Cc1ccccc1F)C2	6.41
Cc1cnn(C2CN(Cc3noc(-c4ccccc4)n3)C2)c1	6.311
CCn1cc(CN2CCc3nc(-c4ccccn4)nc(O)c3C2)cn1	107.7
CCn1nc(C(=O)N2CCCC2c2noc(C3CC3)n2)ccc1=O (configuration not stated)	-10.37
CN(CC1CCOC1)S(=O)(=O)c1cccc(C(=O)N2CCCCCC2)c1 (configuration not stated)	127.8
Cc1nc(CN2CCN(C)C(=O)C23CCN(CC2CCCC2)CC3)cs1	121.4
CCc1nccn1CCCn1ccnc1-c1[nH]cnc1C	10.91
CN1CC2(CCCN(C(=O)c3cnc4ccc(F)cc4c3O)C2)OC1=O (configuration not stated)	-10.25
CCc1cnc(CN(C(C)=O)C2CCN(CCS(C)(=O)=O)C2)o1 (configuration not stated)	-15.83
CCNC(=O)N1CCC(NC(=O)NCCc2cccc(C)c2)C1 (configuration not stated)	-4.75
N#CC(NC(=O)CCC(=O)NC1CCCC1)c1ccc(F)cc1F (configuration not stated)	-15.9
CS(=O)(=O)NCCc1cccc2cccnc12	-14.96
CC(=O)N1CCCN(Cc2nnc(C(C)(C)C)o2)CC1	-4.735
CC(=O)N1C[C@@H](c2ccsc2)[C@@H]2CN(Cc3ccccc3C)CC[C@@H]21	115.6
CO[C@@H]1CCN(Cc2cccs2)[C@H]1Cc1ccncc1	4.278
COCCOc1ccc(CNC2CCc3ncnn3C2)cc1OC (configuration not stated)	100.1999
Cc1cnn(CCNCc2cc(=O)n3cc(Cl)ccc3n2)c1	-2.605
N#Cc1ccc(CN2CCCC(Cn3cncn3)C2)c(F)c1 (configuration not stated)	10.83

Compound	Percent Effect [%]
c1cnc(N2CCC(NCc3cnc(C4CCC4)s3)CC2)nc1	3.36
CN1C(=O)C(c2ccccc2)CC12CCN(CCOCCO)CC2 (configuration not stated)	13.34
Cn1c(C(=O)NC2CC2)nc2c1CCN(c1ncccn1)C2	-5.985
O=C(O)C(F)(F)F.O=C(c1ccco1)N1CCOCC2(CCN(C3CCOCC3)C2)C1 (configuration not stated)	7.241
O=C(NCCc1ccccc1)N1CCC(C2OCCO2)CC1	12.73
CN1CC2(CCN(Cc3cccnc3)CC2)c2cccc(F)c21.Cl	16.02
CC(Oc1ccc(F)c(F)c1)C(=O)N(CC(N)=O)C1CCCC1 (configuration not stated)	5.493
CN(C(=O)Nc1ccncc1)C1CCN(c2ccc(Cl)cc2)CC1	99.54
Cn1cc(Cl)c(CN2CCn3nc(C(=O)Nc4ccccc4)cc3C2)n1	-7.275
CN(Cc1c(F)cccc1Cl)C(=O)c1cnn(CCN2CCCCC2)c1	4.459
COC(=O)CCCNC(=O)c1cc(COc2cncc(Cl)c2)on1	3.929
Cc1nnc(CN2CCC3(CCC(=O)N(C4CC4)C3)CC2)o1	3.003
COCCC1CCCCN1Cc1nc(Cc2cccc(F)c2)no1 (configuration not stated)	4.701
CCc1nc(CCn2ccnc2-c2nccn2C)no1	-9.052
OCCN1CCN(Cc2coc(-c3ccccc3)n2)CC1	106.5
O=c1[nH]c2c(-c3ccccn3)nsc2c(=O)n1C1CCCCC1	110.2
Cc1nc(C(NC(=O)CC(F)(F)F)c2ccc(Cl)cc2)no1 (configuration not stated)	0.7806
CCN(CC)CCCC(C)NC(=O)c1ccccc1-n1cccn1 (configuration not stated)	7.306
Cc1cc(-n2cncn2)ccc1C(=O)N(C)CC(F)(F)C(F)(F)F	-10.14
CC(C)CN1C(=O)CC[C@]12CC[C@@H](NC(=O)NCc1cccnc1)CC2.O=C(O)C(F)(F)F	100.3
Cn1ccc(C(=O)Nc2nnc(-c3ccccn3)[nH]2)cc1=O	-6.589
Cn1cc(S(=O)(=O)Nc2c(F)cccc2N2CCCC2)cn1	-10.22
COCCN(C/C=C/c1ccccc1)Cc1ncc[nH]1	16.38
O=C(NC1CCS(=O)(=O)C1)c1sccc1-c1ccc(F)cc1 (configuration not stated)	12.15
